The term inhibition denotes the drop in the measured response relative to a control, in per cent.

Values joined by “and” are separate entries in the source; they are usually repeats but may differ in a detail not shown here. Equal values may be shown once. In all, about 340,000 compounds went through this assay and about 2,100 (0.62%) were called active.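 Rule for the calls: active = first-screen hits whose inhibition reached a set limit at any dose in the follow-up dose series; inconclusive = inhibition above the set first-screen limit but never retested; inactive = the rest.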 Not all results are given here. Entries with a potency or affinity are not part of this list.

Rac GTPase-activating protein 1 (Homo sapiens), sequence (Q9H0H5 whole entry, looked up): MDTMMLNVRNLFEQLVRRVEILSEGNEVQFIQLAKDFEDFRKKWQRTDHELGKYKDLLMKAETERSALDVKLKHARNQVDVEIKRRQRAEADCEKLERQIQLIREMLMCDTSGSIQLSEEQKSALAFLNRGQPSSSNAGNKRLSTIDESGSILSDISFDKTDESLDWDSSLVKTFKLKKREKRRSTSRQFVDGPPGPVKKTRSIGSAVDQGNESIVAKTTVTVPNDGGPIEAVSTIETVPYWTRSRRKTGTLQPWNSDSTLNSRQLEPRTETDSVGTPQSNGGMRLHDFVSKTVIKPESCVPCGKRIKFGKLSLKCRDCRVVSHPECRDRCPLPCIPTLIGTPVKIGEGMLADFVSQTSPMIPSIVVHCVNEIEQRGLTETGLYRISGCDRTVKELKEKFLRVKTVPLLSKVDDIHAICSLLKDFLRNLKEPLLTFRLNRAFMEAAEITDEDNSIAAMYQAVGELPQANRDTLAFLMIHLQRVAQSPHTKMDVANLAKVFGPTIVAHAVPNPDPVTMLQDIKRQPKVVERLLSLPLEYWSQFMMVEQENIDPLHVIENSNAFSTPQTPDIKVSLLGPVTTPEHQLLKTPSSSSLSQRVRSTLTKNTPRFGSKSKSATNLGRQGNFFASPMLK

This assay addresses Rac GTPase-activating protein 1 (Homo sapiens) (UniProt Q9H0H5). Put plainly: MgcRacGAP GTPase-activating activity inhibitors, confirmation, biochemical, ADP Hunter fluorescence, primary and confirmatory (AID 624330).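 Note: fluorescence reports GDP produced by GAP-driven GTP hydrolysis.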 Conditions: MgcRacGAP-stimulated Rac1 GTP hydrolysis, at 30 µM, hits give high values, GST-tagged Rac1 F28L mutant substrate.
`CC1=C(C(=O)Nc2ccccc2C(=O)NCCCOC(C)C)SCCO1`: the inhibition was -0.28% (inactive).

For the compound `O=C(Nc1ccccc1)c1cccc(N2C(=O)C3C4C=CC(C4)C3C2=O)c1` (stereo not drawn), the inhibition is 8.69% (inactive). Then `O=C(Nc1ccc(Br)cc1)c1cccc(N2C(=O)C3C4C=CC(C4)C3C2=O)c1` (stereo not drawn), with 7.3% (inactive); and `CN1CCOCCOCCN(C)C1=O`, with 8.52% (inactive); and `O=C(Cc1cccc2ccccc12)NC(=S)Nc1cccc(C(=O)O)c1`, with 5.5% (inactive). For `COc1ccc(C=NNC(=O)NN=Cc2ccc(OC)c(OC)c2)cc1OC`, the inhibition was 3.42% (inactive). With `COc1ccc(/C=N/N=C2\CC3CCC2(C)C3(C)C)cc1O` (stereo not drawn), the inhibition is 5.9% (inactive). Regarding `COc1ccc(/C=C2/S/C(=N/N=C3\CC4CCC3(C)C4(C)C)NC2=O)cc1` (stereo not drawn), the inhibition was 7.33% (inactive). Take `O=C(N/N=C/c1ccc(O)cc1O)NC12CC3CC(CC(C3)C1)C2`: the inhibition was 15% (inactive). Then `COc1cc(/C=N/NC(=O)NC23CC4CC(CC(C4)C2)C3)ccc1OCC(N)=O`, with 7.72% (inactive); and `COc1ccc(C=NNC(=S)NC23CC4CC(CC(C4)C2)C3)cc1OC`, with 7.09% (inactive).

`O=C(N/N=C/c1ccncc1)NC12CC3CC(CC(C3)C1)C2`: the inhibition was 10.9% (inactive). Then `COc1ccc(/C=N/NC(=O)C2C3CCCCC32)cc1OC` (stereo not drawn), with 10.4% (inactive); and `COc1ccc(C(=O)NCC(=O)N/N=C(\C)c2ccco2)cc1OC`, with -0.25% (inactive). Under `CCOC(=O)CNc1nc(Cl)nc(Nc2ccc(Cl)cc2)n1` stands -8.39% (inactive); under `CCCCn1nnc(N(C(=O)c2cccs2)C(=O)c2cccs2)n1`, -4.48% (inactive); under `CC(C)CC(=O)NC(=S)Nc1ccc(N2CCOCC2)c(Cl)c1`, 2.66% (inactive). Turning to `S=C(c1ccc(-c2ccc(Cl)cc2Cl)o1)N1CCCCC1`, the inhibition is 10.8% (inactive).

Take `O=C(COc1ccc(Cl)cc1)NNC(=O)c1ccncc1`: the inhibition was 8.55% (inactive). Then `Cc1ccc(NC(=O)c2sccc2C)cc1S(=O)(=O)N(C)C`, with 11.1% (inactive); and `COc1ccc2c(c1)C1NC(=S)N[C@@](C)(O2)C1C(=O)Nc1ccccc1` (stereo partly drawn), with 9.66% (inactive); and `COc1nn(CC(=O)N2N=C(C(F)F)CC2(O)C(F)F)cc1[N+](=O)[O-]` (stereo not drawn), with 5.35% (inactive). Under `CC(C)CN1CCC(=O)N([C@H](CN=[N+]=[N-])Cc2ccccc2)CC1` stands 7.37% (inactive); under `O=C(NN=Cc1cc([N+](=O)[O-])ccc1O)c1cccc2ccccc12`, 4.07% (inactive); under `COc1ccc(/C=N/NC(=O)NC23CC4CC(CC(C4)C2)C3)c(OC)c1`, 0.89% (inactive). `O=C(N/N=C/c1ccccc1O)NC12CC3CC(CC(C3)C1)C2`: the inhibition was 7.17% (inactive). As for `COc1ccccc1N1CCN(C2CCCN(C(=O)c3ccsc3)C2)CC1` (stereo not drawn), the inhibition was 9.49% (inactive). `Cc1nnc(SCC(=O)NNC(=O)COc2ccc(Cl)cc2)s1`: the inhibition is 3.46% (inactive). Take `CCN(CC)c1ccc(C(=O)NNC(=O)CCNC(=O)c2ccccc2)cc1`: the inhibition was 7.48% (inactive).

In the case of `CCN(CC)c1ccc(C(=S)NCc2ccccc2)cc1`, the inhibition was 9.69% (inactive). For the compound `CCN(CC)c1ccc(C(=O)NN)cc1`, the inhibition was 10% (inactive). Under `CCN(CC)c1ccc(C(=C2C=CC(=[N+](CC)CC)C=C2)c2ccc(S(=O)(=O)O)cc2S(=O)(=O)[O-])cc1` stands 25.4% (inactive). Turning to `CC(C)(/C=N/NC(=O)CSCc1ccccc1Cl)CCC#N`, the inhibition is 4.57% (inactive). Then `Cc1nc(NC(=O)C2CC2)sc1C(=O)Nc1ccccc1`, with 12.6% (inactive); and `CCc1ccc(NS(=O)(=O)c2ccc3[nH]c(=O)[nH]c3c2)cc1`, with -4.35% (inactive). For the compound `Cn1c(SCC(=O)NC2CCS(=O)(=O)C2)nnc1-c1ccco1` (stereo not drawn), the inhibition was -3.56% (inactive). With `O=C(CCNC(=O)c1ccccc1)NC1CCCc2ccccc21` (stereo not drawn), the inhibition is 6.57% (inactive). On to `Cc1ccc(S(=O)(=O)NCCc2ccncc2)cc1[N+](=O)[O-]`, for which the inhibition was 2.26% (inactive). `CCN(CC)S(=O)(=O)c1cccc(-c2n[nH]c(=S)n2/N=C/c2ccc(OC)cc2)c1`: the inhibition was 8.14% (inactive). Then `CCN(CC)S(=O)(=O)c1cccc(-c2n[nH]c(=S)n2/N=C/c2ccc(Br)cc2)c1`, with 12.8% (inactive); and `CC(=O)Nc1ccc(Oc2ccc(-c3noc(C)n3)cc2)cc1`, with 10.9% (inactive); and `CC(NC(=O)Cc1cccc(C(F)(F)F)c1)c1ccc(F)cc1` (stereo not drawn), with 0.98% (inactive).

As for `CCOC(=O)c1c(C)nsc1NCc1ccccc1`, the inhibition was 10.9% (inactive). Under `CCOC(=O)c1c(C)nsc1NC(=O)C1CCCCC1` stands -1.81% (inactive). Then `CCOC(=O)c1sc(NC(=O)CC)nc1C`, with 7.69% (inactive); and `CCOC(=O)c1sc(NC(C)=O)nc1C`, with 6.36% (inactive); and `O=C(NCCO)c1ccc(-c2nnc(N3CCOCC3)c3ccccc23)cc1`, with 1.36% (inactive).

As for `O=C1CCc2cc(S(=O)(=O)Nc3ccc(F)cc3)cc3c2N1CC3`, the inhibition is 6.87% (inactive). Under `N=C(N)c1ccc(O)cc1` stands 3.97% (inactive); under `N=C(N)c1ccccc1`, 2.01% (inactive) and 4.94% (inactive). Then `O=[N+]([O-])/C=C\c1ccc(N2CCOCC2)cc1`, with 24% (inactive); and `O=[N+]([O-])c1ccc(C=CC=Cc2ccccc2)cc1`, with 5.54% (inactive). With `O=[N+]([O-])/C=C/c1cn(Cc2ccccc2)c2ccccc12`, the inhibition is 4.89% (inactive). For `Cc1cccc(Cn2cc(/C=C/[N+](=O)[O-])c3ccccc32)c1`, the inhibition was 3.28% (inactive). Then `CS(=O)(=O)N(CC(=O)NCCSCc1ccco1)c1ccc(Cl)cc1`, with 5.58% (inactive); and `Cc1ccc(N(CC2CO2)S(=O)(=O)c2ccc([N+](=O)[O-])cc2)cc1` (stereo not drawn), with 4.81% (inactive). Regarding `COC(=O)c1ccc(NC(=O)C2CCN(C(=O)Nc3ccccc3)CC2)cc1`, the inhibition was 5.55% (inactive). Take `O=[N+]([O-])c1cc(C(F)(F)F)ccc1N1CCN(CCO)CC1`: the inhibition is 4.15% (inactive). Then `O=[N+]([O-])c1ccc(N2CCCC2)c([N+](=O)[O-])c1`, with 6.43% (inactive); and `Cc1nn(CC(=O)Nc2ccc3c(c2)OCCO3)c(C)c1[N+](=O)[O-]`, with 0.26% (inactive). On to `CCOC(=O)/C=C/c1cnn(-c2ccccc2)c1`, for which the inhibition was 6.95% (inactive). Regarding `O=C(O)/C=C/c1cnn(-c2ccccc2)c1`, the inhibition is 2.55% (inactive).

On to `CCN=C1S/C(=C\c2cc(Cl)c(OC)c(OC)c2)C(=O)N1CC`, for which the inhibition is 4.7% (inactive). Regarding `O=C(NNS(=O)(=O)c1ccc(F)cc1)c1ccc(O)cc1`, the inhibition is 6.98% (inactive). For the compound `CCOC(=O)Cn1nnnc1CN1CCN(c2ccc(OC)cc2)CC1`, the inhibition is 14.7% (inactive). Under `COc1ccc(Cn2nnnc2CN2CCOCC2)cc1` stands 7.47% (inactive); under `C=CCN(c1ccccc1)S(=O)(=O)c1cccc(C(=O)Nc2ncccc2O)c1`, -0.92% (inactive).

As for `Cc1ccc(N(C(=O)Cn2nnc(-c3ccccc3F)n2)C(C(=O)NC2CCCC2)c2ccncc2)cc1` (stereo not drawn), the inhibition is 6.05% (inactive). For the compound `COc1ccc(OC)c(-c2csc(NC(=O)COC(=O)c3ccc(NC(=O)CC#N)cc3)n2)c1`, the inhibition is 5.16% (inactive). Under `Cc1cc(C(=O)NC(C)C2CCCO2)cs1` (stereo not drawn) stands -7.59% (inactive); under `CCCn1c(=O)c2ccccc2n2c(SCCOc3ccccc3)nnc12`, 4.68% (inactive); under `CCCn1c(=O)c2ccccc2n2c(SCC(N)=O)nnc12`, 18.7% (inactive). Consider `Cc1ccc(NC(=O)CN(C)S(=O)(=O)c2ccc3c(c2)n(C)c(=O)c(=O)n3C)cc1`, for which the inhibition was 7.39% (inactive). Under `CCOC(=O)C(=NC(C)CC)NNc1ccc(Br)cc1` (stereo not drawn) stands 9.58% (inactive). Then `O=C(CN1CCN(C(=O)c2ccco2)CC1)Nc1cccc([N+](=O)[O-])c1`, with 4.6% (inactive); and `O=C(c1ccco1)N1CCN(Cc2cccc(F)c2)CC1`, with 14.6% (inactive). Under `O=[N+]([O-])c1cccc(CN2CCN(c3ncccn3)CC2)c1` stands 25.4% (inactive); under `O=[N+]([O-])c1ccc(N2CCN(Cc3cccc([N+](=O)[O-])c3)CC2)cc1`, 0.8% (inactive); under `O=[N+]([O-])c1ccc(S(=O)(=O)N2CCN(Cc3ccco3)CC2)cc1`, 15.9% (inactive). Regarding `O=C(c1c(Cl)cccc1Cl)N1CCN(c2ncccn2)CC1`, the inhibition is 14.4% (inactive). `O=[N+]([O-])c1cccc(CN2CCCCCC2)c1`: the inhibition was 10.9% (inactive).

Turning to `O=C(c1c(Cl)cccc1Cl)N1CCCCCC1`, the inhibition is 7.13% (inactive). In the case of `C[C@H](NC(=O)C1CC(=O)N(c2ccc3c(c2)OCCO3)C1)C(=O)N1CCCCC1` (stereo partly drawn), the inhibition is 7.93% (inactive). Consider `CCC(CC)NC(=O)COC(=O)c1cc(Br)ccc1Cl`, for which the inhibition is 7.43% (inactive).

As to `CC(C)NC(=O)CN(Cc1ccc(F)cc1)C(=O)CCC(=O)Nc1ccccn1`, the inhibition was 4.82% (inactive). Then `CC(=O)c1ccc(N=Nc2ccc(C)cc2)cc1`, with 3.59% (inactive). As to `COc1ccc(C(C)=O)cc1CN1C(=O)NC2(CCCCCC2)C1=O`, the inhibition was -0.57% (inactive).

In the case of `Cc1ccc(S(=O)(=O)N(C)CCN(C)S(=O)(=O)c2ccc(C)cc2)cc1`, the inhibition is 6.45% (inactive). Then `Cc1cccc(OCC(=O)N(Cc2ccc(F)cc2)C2CCS(=O)(=O)C2)c1C` (stereo not drawn), with 9.11% (inactive); and `O=C(N/N=C/C(Cl)=C/c1ccccc1)c1ccccn1`, with 2.22% (inactive).

For the compound `COc1ccc(-c2csc3nc(C)n(-n4cccc4)c(=O)c23)cc1OC`, the inhibition is 2.59% (inactive). As for `CCCCOC(=O)C1=C(C)Nc2ncnn2C1c1ccc(OCC)c(OC)c1` (stereo not drawn), the inhibition is 4.44% (inactive). Consider `CC(=O)Nc1ccc(NC(=S)NC(=O)C2CCCC2)cc1`, for which the inhibition is 9.09% (inactive). Then `O=C(NC(=S)Nc1ccc(F)cc1)C1CCCCC1`, with 6.1% (inactive); and `COC(=O)c1ccc(NC(=S)Nc2ccc3ccccc3c2)cc1`, with 15.3% (inactive); and `O=C(NNC(=O)C1CC=CCC1)c1ccccc1O` (stereo not drawn), with -10.1% (inactive).

As to `COC(=O)c1ccc(NC(=S)Nc2ccccc2)cc1`, the inhibition is 5.58% (inactive).

With `O=C(Nc1nccs1)C1CC=CCC1` (stereo not drawn), the inhibition was 0.32% (inactive).
